These results are taken from PubChem BioAssay (NCATS).

“And” between values parts separate entries of the source, which are not always exact repeats. Identical values can stand only once. Records with an inconclusive call do not appear. Entries that show only a call come without a potency. The source made the active and inactive calls. Calls come from the whole dose curve; as a rule, active = well fitted inhibition curve with a large enough effect; inconclusive = small, poorly fitted or top-dose-only effect; inactive = flat fitted curve, though single readings scatter.
Potency is the fitted concentration of half-maximal effect.

The first assay relates to HaCat. Kind of assay: Cytotoxic Profiling of Annotated Libraries Using Quantitative High-Throughput Screening (AID 1296008). Note: nearly all actives have a fitted effect of over 60% in size. Conditions: Five cell lines viability, CellTiter-Glo ATP luminescence, 48-72 h; max response: active compounds read low. The method in brief:
(§1)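 Compounds were pin-transferred onto cells and incubated 48 or 72 hr at 37 degree Celsius, 95% humidity. CellTiter-Glo was added, plates sat 10 min at room temperature, then ATP-coupled luminescence was imaged as the viability read-out.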
On the technique in general: In ATP-based viability assays light output follows the ATP content of the culture.
Consider `COc1ccccc1OCCNCC(O)CCOc1cccc2[nH]c3ccccc3c12` (stereo not given), for which the call was inactive. Consider `O=C(Nc1ccc(Cl)cc1)Nc1cccc(-c2cccc(N3CCCC3)n2)c1`, for which the compound was classed as inactive. In the case of `CCN(CC)CCCS(=O)(=O)N[C@H](CCc1ccccc1)c1nc(Cc2ccc(Br)cc2)no1`, the compound was classed as inactive. On the same count and under the same terms, the value for `O[C@@](Cc1ncc(CC2(C(F)(F)F)CC2)[nH]1)(c1ccc(-n2cccn2)cc1)C(F)(F)F` was “inactive”.

Regarding `Clc1ccc(Cn2c(Cc3ccccc3)nc3ccccc32)cc1`, the call was inactive.

Regarding `CCNC1(C(N)=O)CCN(c2ncnc3c2nc(-c2ccccc2Cl)n3-c2ccc(Cl)cc2)CC1`, the call was inactive. For `COc1cc(C(=O)O)ccc1NC(=O)C1NC(CC(C)(C)C)C(C#N)(c2ccc(Cl)cc2F)C1c1cccc(Cl)c1F` (stereo not given), the result was inactive. The same measure, in the same setting: for `CNc1nc(NCc2ccc(NS(C)(=O)=O)cc2Cl)cc(-c2ccccn2)n1` the value was “inactive”; for `N#Cc1ccc(N2N=C3c4ccc(C(=O)O)cc4CC[C@@H]3[C@@H]2C2CCCC2)cc1Cl`, “inactive”; for `CC(C)(O)c1ccn2c(-c3ccc(F)c(-c4ccc(F)cc4C#N)c3)cnc2c1F`, “inactive”. Regarding `O=S(=O)(c1ccccc1)N(CC(F)(F)F)c1ccc(C(O)(C(F)(F)F)C(F)(F)F)cc1`, the compound was called inactive.

On to `Cc1cc(C)cc(-c2cnc3cc(Cl)c(-c4cccc(O)c4)cc3c2OCCCN)c1`, for which the compound was called inactive. On the same count and under the same terms, the value for `CC(C)=C[C@@H]1[C@H](CO[C@@H]2O[C@H](CO)[C@@H](O)[C@H](O)[C@H]2O)C1(C)C` was “inactive”; that for `O=C(COc1ccc2ccccc2c1Br)Nc1cccnc1` was “inactive”. Regarding `O=C(NCc1nc2ccccc2c(=O)n1-c1ccc(F)cc1)Nc1ccc(Cl)c(C(F)(F)F)c1`, the outcome was inactive. As for `CCCN1CCC=C(c2cc(-c3ccc(C)cc3)no2)C1`, the compound was classed as inactive. On to `C[C@]12CC[C@@H]3c4ccc(O)c(O)c4CC[C@H]3[C@@H]1CCC2=O`, for which the compound was classed as inactive. For the compound `COc1cc2c(cc1-c1c(C)noc1C)ncc1[nH]c(=O)n(C(C)c3ccccn3)c12` (stereo not given), the compound was classed as inactive.

The subject of the next assay is KB-3-1. Described as above. Conditions: Five cell lines viability, CellTiter-Glo ATP luminescence, 48-72 h; max response: active compounds read low. The method in brief:
as §1
In the case of `Clc1cccc(COc2cncc(N3CCNCC3)n2)c1`, the max response is -0.792% (inactive).

As to `CC1(NC(=O)c2ccc(C#Cc3cccc(F)c3)cn2)COC1`, the max response is -5.29% (inactive). As for `O=C(Nc1cccc2cccnc12)c1ccc(N2C(=O)[C@@H]3C4C=CC(C4)[C@@H]3C2=O)cc1`, the max response is -2.67% (inactive).

Turning to `Cc1c(NC(=O)OCC2COCCN2)cn2ncnc(Nc3ccc4c(cnn4Cc4cccc(F)c4)c3)c12` (stereo not given), the max response was -18.9% (inactive).

For the compound `COc1ccccc1C(=O)Nc1cc2c(cc1N1CCCC1)n(C)c(=O)n2C`, the max response was -11.6% (inactive). `Fc1ccc(N2CCCCC2)c(NC(=S)c2ccncc2)c1`: the max response is -9.62% (inactive).

For the compound `CCOc1cn(-c2ccc(F)cc2C)nc1C(=O)Nc1ccc(Oc2ccnc3cc(OC)c(OC)cc23)c(F)c1`, the max response was 5.26% (inactive). As for `COc1ccc(CCCN2CCC(COC(c3ccccc3)c3ccccc3)CC2)cc1`, the max response was -17.2% (inactive). On to `O=C(c1c(F)ccc(NS(=O)(=O)N2CC[C@@H](F)C2)c1F)c1c[nH]c2ncc(-c3cnc(C4CC4)nc3)cc12`, for which the max response is -23.7% (inactive). For `CNc1nc(Nc2ccc(C(=O)N3CCOCC3)cc2OC)nc2[nH]cc(Cl)c12`, the Potency is 10.3 µM (active). Turning to `Cn1ncc2cc(-c3cnc(N)c(Cl)c3N3CCC4(CCNC4=O)CC3)ccc21`, the outcome was inactive. Turning to `CC(C)=CCC[C@](C)(O[C@@H]1O[C@H](CO[C@@H]2OC[C@@H](O)[C@H](O)[C@H]2O)[C@@H](O)[C@H](O)[C@H]1O)[C@H]1CC[C@]2(C)[C@@H]1[C@H](O)C[C@@H]1[C@@]3(C)CC[C@H](O[C@@H]4O[C@H](CO)[C@@H](O)[C@H](O)[C@H]4O)C(C)(C)[C@@H]3CC[C@]12C`, the max response is 5.08% (inactive).

For `COc1ccnc(CS(=O)c2nc3cc(OC(F)F)ccc3[nH]2)c1OC` (stereo not given), the max response is -2.25% (inactive) and -1.6% (inactive). On to `CNc1cccc(CCOc2ccc3c(c2)CN(CC(F)(F)F)C(=O)[C@H](CC(=O)O)C3)n1`, for which the max response is -2.45% (inactive). Regarding `CC1(CO)CC2C(O)C3=C(CC(C)(O)C2C1)C(=O)OC3` (stereo not given), the max response is 9.13% (inactive).

With `CCCCc1c(-c2ccc(OC)cc2)[nH]c2nccnc12`, the max response is 2.93% (inactive).

Consider `COc1ccc(S(=O)(=O)N2CCC[C@H]2C(=O)Nc2cc(C)cc(C)c2)cc1`, for which the outcome was inactive. On to `CCCC(Nc1nc(-c2ccc(NC(=O)NCC)c(OC)c2)ncc1C)c1cccnc1` (stereo not given), for which the Potency was 0.146 µM (active). Take `Cc1cc(C)c2c(c1)C(N(Cc1cc(C(F)(F)F)cc(C(F)(F)F)c1)c1nnn(C)n1)CCCN2CC1CCC(C(=O)O)CC1` (stereo not given): the Potency was 14.6 µM (active). Consider `CC(C)=CCC/C(C)=C/COCC1OC(n2ccc(=O)[nH]c2=O)C(O)C1O` (stereo not given), for which the max response is 7.71% (inactive). For `O=C(CNC(=O)c1cccc(C(F)(F)F)c1)N[C@@H]1CCN(Cc2ccc(Cl)cc2)C1`, the max response was -17% (inactive). For `C/C=C/C=C/C=C/C(=O)O[C@@H]1C=C2COC(=O)[C@]2(O)[C@@]2(C)CCCC(C)(C)[C@H]12`, the max response was -0.753% (inactive).
